Assay outcomes as filed in PubChem BioAssay.
mHTT CaM bind – disrupts binding of mutant huntingtin to calmodulin; P42858; AlphaScreen His-mHTT/GST-CaM binding, luminescence; inhibition, % at 15 µM; 190,000 compounds, 3.6% hits; AID 1671202
Pf apPOL inh – Pf-apPOL DNA polymerase inhibition. Recombinant Pf-apPOL, molecular beacon fluorescence, 1.5 h. inhibition, % at 10 µM. 210,000 compounds, 0.25% hits
Large screens that a line does not name were inactive. The sample as a whole holds a higher share of hits than the screen did. Cut-off read from the data, not from the text of the source: active = inhibition above about 50%; inactive = the rest.

Cc1ccc(C)c(S(=O)(=O)N2CC=C(c3cn(C)c4ncccc34)CC2)c1	none
Cc1cccc(CNc2ccc3cn[nH]c3c2)c1	mHTT CaM bind 60.4
COc1cc(CN2COc3ccc4c(c3C2)OC(=Cc2ccco2)C4=O)cc(OC)c1OC	mHTT CaM bind 51
O=C(c1cccs1)N1CCN(c2cc(N3CCCC3)c(F)cc2[N+](=O)[O-])CC1	none
CCN(CC)C(=O)Cn1cc(/C=C2\C(=O)NC(=O)N(c3cccc(C)c3C)C2=O)c2ccccc21	mHTT CaM bind 56.0
O=C(CN(c1cc(C(F)(F)F)ccc1Cl)S(=O)(=O)c1ccccc1)Nc1ccccc1	mHTT CaM bind 99.0
COc1cccc(CNc2ccc(F)c(Cl)c2)c1OC	none
Cn1c(N2CCC(C(=O)N3CCC(Cc4ccccc4)CC3)CC2)cc(=O)n(C)c1=O	mHTT CaM bind 75
COc1cc(OC)c2c(-c3ccccc3)cc(=O)oc2c1C(CC(=O)N1CCOCC1)c1ccc2c(c1)OCO2 (stereo not drawn)	none
COc1cc(C=NNC(=S)Nc2ccc(F)cc2)ccc1OC(=O)c1ccc(Cl)c(Cl)c1	none (no result: mHTT CaM bind)
COc1cc(CNC(=O)C2CCN(Cc3cn(C)c4ccccc34)CC2)cc(OC)c1	none
COCCNC(=O)c1nn(-c2ccccc2OC)c(=O)c2ccccc12	none
Cn1nc(-c2nc(-c3ccccc3)no2)c2c1CCN(C(=O)c1ccccc1F)C2	none
Cc1ccc(S(=O)(=O)N(C(F)F)C(C)(C)C)cc1	none
Nc1c(C(=O)Nc2ccccc2)sc2cc([N+](=O)[O-])cc(Sc3ccccc3)c12	none
Cc1cccc(NC(=O)CN2C(=O)C(c3ccccc3)=NC23CCCCC3)c1	none
CCc1ccc(NC(=O)N2CC3CCCN3c3ccccc32)cc1 (stereo not drawn)	mHTT CaM bind 91
CCCc1nc(-c2c(C)cc(C)nc2NC(=O)c2ccc(F)c(F)c2)no1	none
O=C(Nc1ccc(Cl)cc1)c1cc(S(=O)(=O)NC2CCCC2)ccc1F	none
CCCCNc1nc(SCC(=O)c2ccc(O)c(O)c2)nc2ccccc12	mHTT CaM bind 64
Cc1nnc2c(NC(=O)c3cccc(N(C)C)c3)cccn12	none
CCOc1ccccc1NC(=O)c1cc(S(=O)(=O)NCCc2ccc(Cl)cc2)ccc1F	mHTT CaM bind 56.0
CCN(CCCNC(=O)CCc1nnc2ccc(-c3ccccc3)nn12)c1ccccc1	none
COCCNC(=O)C1CCCc2c1[nH]c1ccccc21 (stereo not drawn)	none
O=C(c1nn2c(c1Cl)NC(c1cccs1)CC2C(F)(F)F)N1CCCC1 (stereo not drawn)	none
CC(=O)Nc1ccc(NC2=CC(=NS(=O)(=O)c3ccccc3)c3ccccc3C2=O)cc1	mHTT CaM bind 71
COC(=O)c1ccccc1NC(=O)N1CCc2nc[nH]c2C1	none
CC(=O)c1c(C)oc2c1c1c(c3ccccc32)OCN(C2CC(C)(C)NC(C)(C)C2)C1	mHTT CaM bind 78
Cn1cc(CC(=O)NCc2cc(F)cc(F)c2)c2cccnc21	none
COCCC(=O)N1CCC(c2nc(C(=O)N3CCOCC3)c(C)o2)CC1	none
Cc1ccccc1C(=O)N1CCN(c2ccc(Br)cc2)C(=O)C1C (stereo not drawn)	none
Cc1ccccc1N1C(=O)NC(=O)/C(=C\c2cn(CC(=O)N3CCOCC3)c3ccccc23)C1=O	none
COc1ccc(-c2[nH]nc3c2C2(C(C#N)=C(N)O3)c3ccccc3-c3ccccc32)cc1	mHTT CaM bind 79
CN(C)c1ccc(C(=O)N2CCC(CCOc3cccc(F)c3)CC2)cc1	none
O=C(Nc1nc2c(s1)CCCC2)c1ccc([N+](=O)[O-])o1	Pf apPOL inh 64
Cc1nc(N2CCOCC2)c2c(C)c(C(=O)Nc3ccc(Br)cc3C)sc2n1	none
O=C(Cc1cccs1)N1CCc2nc3cc(-c4ccccc4Cl)[nH]n3c(=O)c2C1	mHTT CaM bind 52
O=C(Nc1ccn(Cc2ccccc2Cl)n1)C1c2ccccc2Oc2ccccc21	none
O=C(c1ccc(C(F)(F)F)cc1)N1CCC(n2c(-c3ccco3)nc3cccnc32)C1 (stereo not drawn)	mHTT CaM bind 91
Cn1ncc(N2CCCC(C(=O)NCc3ccc(N4CCOCC4)cc3)C2)cc1=O (stereo not drawn)	none
Cc1ccc(-c2nnc(N3CCC(C(=O)NCc4cccc(C)c4)CC3)o2)cc1	none
O=C(c1cccc(Cl)c1)N1CCN(Cc2noc(-c3cccc(F)c3)n2)CC1	none
Cc1ccc(OCC(=O)Nc2ccc([N+](=O)[O-])cc2Cl)cc1C	none
COc1ccc(CN2C[C@H](Cc3ccccc3)[C@@H](CC(=O)Nc3ccccc3)C2=O)cc1	mHTT CaM bind 68.2
COCC(=O)N1CCCN(c2nc3c(s2)c(C)nn3-c2ccc(F)cc2)CC1	none
C=CCn1c(=O)c(C(=O)Nc2ncccc2C)c(O)c2ccccc21	mHTT CaM bind 98.0
COc1cccc(NS(=O)(=O)c2ccc3[nH]c4c(c3c2)CCCCC4)c1	mHTT CaM bind 98
Cc1ccccc1C1CCCN1C(=O)Cc1cccc(Cl)c1 (stereo not drawn)	none
COc1ccccc1CC(=O)N1CCN(c2ccccn2)CC1	none
COC1N(c2ccccc2)N=C(c2ccccc2)N1c1ccccc1 (stereo not drawn)	none (no result: Pf apPOL inh)
O=[N+]([O-])c1cccc(CNc2cccc(F)c2)c1	none
CC(=O)NC(c1ccccc1)c1cc([N+](=O)[O-])c2cccnc2c1O (stereo not drawn)	mHTT CaM bind 100
Cn1c(C(=O)N2CCN(c3ccccc3)CC2)cc2c1CCN(Cc1cccc(F)c1)C2	mHTT CaM bind 66
CC(C)CCNC(=O)c1cn2c(n1)CCCC2	none
O=C(O)CCN1C(=O)C(=Cc2ccc([N+](=O)[O-])o2)SC1=S	Pf apPOL inh 50
CSc1scc2c1C(=O)C(=CN(C)C)CC2	Pf apPOL inh 93 (no result: mHTT CaM bind)
COc1ccc(C(=O)N2CCC(c3nc(C4CC4)n[nH]3)CC2)cc1OC	none
Cc1ccc(S(=O)(=O)N2CCC(c3noc(-c4cccc(F)c4)n3)CC2)cc1	none
CC(=O)Nc1nc(C)c(-c2csc(Nc3ccc(N(C)C)cc3)n2)s1	mHTT CaM bind 96
COc1cc(CN2CCN(c3ccccn3)CC2)cc(OC)c1	none
COc1ccc(CNC(=O)c2cc3c(n2C)CCN(Cc2cccc(F)c2)C3)cc1	none
COc1ccc(CNC(=O)C2(C)CCCN(C(=O)COc3ccc(OC)cc3)C2)cc1 (stereo not drawn)	none
Nc1cccc(C(=O)Nc2ccccc2)c1	none
COc1ccc(Cl)cc1NC(=O)CCN1CCN(C)CC1	Pf apPOL inh 55.4
CCOC(=O)NC(=O)c1ccsc1NC(=O)c1nc2ccccc2s1	mHTT CaM bind 62
Cc1nc(-c2nnc(NC(=O)Cn3c(=O)oc4ccccc43)o2)cs1	mHTT CaM bind 97.9
Cc1noc(C)c1S(=O)(=O)N1CCC(CC(=O)NCc2ccc(F)cc2)CC1	none
CCc1noc2nc(C)nc(NC3CCCC3)c12	none
COc1ccccc1-n1nc(C(=O)N(C)Cc2ccccc2)c2ccccc2c1=O	none
Cn1cc(CC(=O)Nc2ccc3cn[nH]c3c2)c2ccccc21	none
CCOc1ccc(Nc2c([N+](=O)[O-])cc([N+](=O)[O-])c3cccnc23)cc1	none
O=C(c1ccc(OCC2CCCN(C(=O)c3ccc(F)cc3)C2)cc1)N1CCOCC1 (stereo not drawn)	none
